# Measurements: PubChem BioAssay (EPA / NIEHS)
# The source made the active and inactive calls. How the source made its calls: active means hit-call score of the fitted dose curve at least 0.9, where 1 is the maximum; inactive means score below 0.9.
# Target: Estrogen receptor (Homo sapiens) (UniProt P03372)
# Experiment: CCTE_Deisenroth_AIME_384WELL_LUC_Shift: CCTE's 384-well Estrogen Receptor Transactivation Assay with AIME metabolic competence data shift (ERTA luciferase; difference in metabolism positive and negative), Deisenroth Lab (AID 2284041);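 further: shift is response with S9 minus without S9 so positive means metabolism raised ER signal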
# Description: CCTE_Deisenroth_AIME_384WELL (AIME metabolism assay) is a cell-based, single-readout assay that uses VM7Luc4E2, a human mammary gland/breast cell line, with measurements taken at 24 hour after chemical dosing in a 384-well plate.CCTE_Deisenroth_AIME_384WELL_LUC_Shift is one of two analysis components calculated from the CCTE_Deisenroth_AIME_384WELL assay. […] AIME is optimized to impart phase I hepatic metabolism using phenobarbital/beta-naphthoflavone induced hepatic S9 from male Sprague Dawley rats. Parent chemicals are incubated for 2 hours in the AIME assay prior to transfer to the VM7Luc ERTA assay plate. […] The metabolic curve shift response is defined as the pairwise difference between the positive (AEID 2488) and negative (AEID 2490) normalized response values at each concentration for a given chemical across replicate experiments. The pairwise differences form the basis for a concentration-response curve. Standard curve fit analysis identfiied chemicals where the calculated shift was greater than the shift-derived baseline cutoff. A positive hit designation in this endpoint indicates a significant shift trend in the positive direction for bioactivation.
# The AIME procedure consists of a preparative "pre-stamping" step using a barium chloride/poly-L-lysine (PLL) solution followed by "stamping" the lid in alginate-hepatic S9 (metabolism positive) or alginate-water (metabolism negative) to form microspheres. Once stamping is completed, the AIME lids are placed in duplicate microplates (metabolism positive or negative) containing chemical solutions and incubated for two hours to facilitate metabolic reactions. The conditioned medium, containing parent chemical or metabolites, is then transferred to the cell-based VM7Luc Estrogen Receptor Transactivation Assay (ERTA) for 24 hours. A typical experimental design tests a 10-point concentration series (0.002 - 200 uM) for 8 compounds (96-well format)1 or 32 compounds (384-well format)2 in single technical replicate. AIME assay controls include trans-stilbene (bioactivated control) and ethylparaben (bioinactivated control). ERTA assay plate controls include 17-beta estradiol (positive control) and DMSO (solvent control). Experiments typically comprise a minimum of four experimental replicates (n=4).
# Estrogen receptor (Homo sapiens), sequence (P03372 whole entry, looked up): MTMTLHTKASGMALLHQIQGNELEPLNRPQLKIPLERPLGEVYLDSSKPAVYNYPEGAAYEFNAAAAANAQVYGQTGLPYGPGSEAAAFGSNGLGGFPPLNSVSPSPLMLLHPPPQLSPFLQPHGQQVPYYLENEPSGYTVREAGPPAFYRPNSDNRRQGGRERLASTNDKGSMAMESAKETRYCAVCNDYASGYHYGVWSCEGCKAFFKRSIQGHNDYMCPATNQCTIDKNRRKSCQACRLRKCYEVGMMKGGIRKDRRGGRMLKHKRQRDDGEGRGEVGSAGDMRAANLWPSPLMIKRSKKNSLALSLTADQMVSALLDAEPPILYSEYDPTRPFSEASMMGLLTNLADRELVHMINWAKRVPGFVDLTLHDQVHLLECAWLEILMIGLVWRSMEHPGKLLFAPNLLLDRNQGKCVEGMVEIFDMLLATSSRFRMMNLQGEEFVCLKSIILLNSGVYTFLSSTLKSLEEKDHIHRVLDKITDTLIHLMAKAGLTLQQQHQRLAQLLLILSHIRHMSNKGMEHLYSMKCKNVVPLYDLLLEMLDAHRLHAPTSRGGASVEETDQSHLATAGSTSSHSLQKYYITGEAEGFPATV
SMILES,outcome,AC50
ClC(Cl)=C(Cl)C(Cl)=C(Cl)Cl,inactive,
O=C1CCCN1,inactive,
NNC(=S)NN,inactive,
COP(=O)(OC)OC,inactive,
CNC,inactive,
Cc1ccc(N)cc1Cl,inactive,
O=C(Cc1ccccc1)c1ccccc1,inactive,
[O-][Cl+2]([O-])O,inactive,
CCC(C)(C)c1ccc(O)c(C(C)(C)CC)c1,inactive,
CC1(C)CCC(Cc2ccc(Cl)cc2)C1(O)Cn1cncn1 (stereo not drawn),inactive,
CC(C)(c1ccccc1)c1ccc(O)c(C(C)(C)c2ccccc2)c1,inactive,
COc1ccc(C=O)cc1,inactive,
CC(=O)C=C(C)C,inactive,
O=C(NCO)NCO,inactive,
O=C1C(Cl)=C(Cl)C(=O)c2ccccc21,inactive,
CCOC(=O)Nc1cccc(OC(=O)Nc2ccccc2)c1,inactive,
COP(=O)(OC)O/C(=C\Cl)c1cc(Cl)c(Cl)cc1Cl,inactive,
CCOP(=S)(OCC)SCSP(=S)(OCC)OCC,inactive,
CC(C)(C)c1cc(O)ccc1O,,30700 nM (active)
NC(=O)O,inactive,
CNC(=O)O/N=C/C(C)(C)S(C)=O (stereo not drawn),inactive,
c1cc[c]([Hg][c]2ccccc2)cc1,,365 nM (active)
CC(=O)c1cc(C(C)(C)C)cc2c1CCC2(C)C,inactive,
OCC(O)CCl (stereo not drawn),,2.81 nM (active)
C=C(C)C#N,inactive,
O=S(=O)(c1ccc(Cl)cc1)c1ccc(Cl)cc1,inactive,
CC(=O)[O][Hg][c]1ccccc1,inactive,
CCCCCCCCSC(=O)Oc1cc(Cl)nnc1-c1ccccc1,inactive,
